This note sets out measurements from PubChem BioAssay AID1619 (SRMLSC, 2009).

SMILES strings stand for the structures. The campaign covered roughly 220,000 compounds. About 830 (0.38%) were called active. Only a sample is shown. Entries with a potency or affinity are not part of this list. Unmarked numbers belong to inactive results.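 The calls were made as follows: active = compound inhibiting the enzyme by more than half at any dose during confirmatory dose-response retesting; inconclusive = strong single-dose inhibitors picked by rank but not retested; inactive = the rest.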

For this assay, the target named is Leucine aminopeptidase (Plasmodium falciparum (isolate 3D7)) (UniProt Q8IL11). Put plainly: P. falciparum M17LAP inhibitors, primary screen, biochemical, fluorogenic H-Leu-NHMec substrate, 1536-well (AID 1619).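 Also: plate controls were full reaction with DMSO carrier for no effect and no enzyme background for full effect.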 The settings on record: recombinant M17LAP, H-Leu-NHMec fluorogenic kinetic assay; at 30 µM; active compounds read high.
Leucine aminopeptidase (Plasmodium falciparum (isolate 3D7)), sequence (Q8IL11 whole entry, looked up): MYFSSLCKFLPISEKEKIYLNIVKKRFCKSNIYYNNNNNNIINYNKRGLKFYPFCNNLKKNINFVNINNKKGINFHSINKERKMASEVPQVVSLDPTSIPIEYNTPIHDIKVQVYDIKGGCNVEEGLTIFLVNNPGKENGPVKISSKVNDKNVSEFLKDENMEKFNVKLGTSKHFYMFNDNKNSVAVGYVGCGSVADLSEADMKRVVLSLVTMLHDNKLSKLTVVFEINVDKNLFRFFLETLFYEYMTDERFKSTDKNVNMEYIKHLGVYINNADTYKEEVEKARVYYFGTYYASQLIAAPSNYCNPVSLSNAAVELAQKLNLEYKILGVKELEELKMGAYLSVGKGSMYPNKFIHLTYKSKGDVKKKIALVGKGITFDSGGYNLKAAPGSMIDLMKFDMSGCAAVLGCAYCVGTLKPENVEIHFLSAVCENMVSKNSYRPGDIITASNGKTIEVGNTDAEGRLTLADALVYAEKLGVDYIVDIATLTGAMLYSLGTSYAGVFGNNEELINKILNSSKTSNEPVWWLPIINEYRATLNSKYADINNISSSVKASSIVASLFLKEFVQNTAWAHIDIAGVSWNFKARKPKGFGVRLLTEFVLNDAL
As to `O=C1NC(=S)S/C1=C\c1cc2ccccc2nc1N1CCCCC1`, the inhibition was 8.4%.
With `COc1ccc2nc(N3CCCCC3)c(/C=C3\SC(=S)NC3=O)cc2c1`, the inhibition was 15.3%.
On to `O=C(CSCc1ccccc1Br)N/N=C/c1ccc(OCC(=O)N2CCCCC2)cc1`, for which the inhibition is 9.49%.
As to `O=C1NC2(CCCCC2)C(=O)N1/N=C/c1ccccc1Br`, the inhibition is -1.17%.
For the compound `CCCc1nc2ccccc2c(=O)n1/N=C/c1ccccc1O`, the inhibition was -13.5%.
The same measure for `CCCc1nc2ccccc2c(=O)n1/N=C/c1ccc(O)cc1`: -6.52%.
For the compound `Cc1ccc(-c2cccc(NC(=O)C3C(C(=O)O)[C@@H]4C=C[C@H]3C4)c2)o1` (stereo partly drawn), the inhibition was 22.7%.
Consider `Cc1ccc(-c2ccc(NC(=O)C3C4C=CC(C4)C3C(=O)O)cc2)o1` (stereo not drawn), for which the inhibition was 51.5%.
Consider `CCOC(=O)C/C(C)=N/NC(=O)C1CC1(c1ccccc1)c1ccccc1` (stereo not drawn), for which the inhibition was -7.82%.
As to `Cc1cc(NC(=O)c2ccc(NC(=O)C3CC3)cc2)no1`, the inhibition was -1.13%.
On to `COc1ccc(Br)cc1CN(C)C(C)C(=O)Nc1cccc(C(C)=O)c1` (stereo not drawn), for which the inhibition was -4.69%.
As to `Cc1ccc(NC(=O)Cn2cc3c(n2)CCC(C)C3)cc1` (stereo not drawn), the inhibition was -7.43%.
Take `CC1CCc2nn(CC(=O)Nc3ccc(F)cc3F)cc2C1` (stereo not drawn): the inhibition is 6.54%.
To `CC1CCN(S(=O)(=O)c2ccc3ncn(CC(=O)N(C)Cc4ccccc4)c(=O)c3c2)CC1` belongs 3.66%.
To `COc1ccc(N2C(=O)CCC(C(=O)N3CCCCCC3)C2c2ccc(OC)c(OC)c2)cc1` (stereo not drawn) belongs -1.54%; to `CCCCC(CC)C(=O)NCC(C)NC(=O)C(CC)CCCC` (stereo not drawn), 2.99%.
For the compound `CCOc1ccc(C(=O)NCC(=O)OCC(=O)Nc2ccccc2OCC)cc1`, the inhibition was 0.01%.
Regarding `CC(OC(=O)Cc1coc2ccc3ccccc3c12)C(=O)Nc1ncc(Cl)cc1Cl` (stereo not drawn), the inhibition was 5.82%.
With `Cn1c(=O)[nH]c(=O)c2c1nc(NC1CCCCC1)n2CC(=O)NC1CCCCC1`, the inhibition is 10.2%.
For the compound `COc1cccc(NC(=O)CC2COc3ccccc3O2)c1` (stereo not drawn), the inhibition was 7.49%.
As to `COc1ccc(NC(=O)CCC2COc3ccccc3O2)c(OC)c1` (stereo not drawn), the inhibition is 11.9%.
Regarding `COc1cc(OC)c(OC)cc1NC(=O)CC1COc2ccccc2O1` (stereo not drawn), the inhibition is -17.5%.
In the case of `COc1ccc(C)cc1NC(=O)CC1COc2ccccc2O1` (stereo not drawn), the inhibition is 4.49%.
`FC(F)(F)c1ccccc1NC(=S)N1CCN(c2ccccn2)CC1`: the inhibition was 1.6%.
Take `Oc1cc(Cc2ccccc2)cnc1CN1CCOCC1`: the inhibition is -3.17%.
For `CCCCCOP(=O)(c1ccccc1)c1ccccc1`, the inhibition is -7.38%.
To `CCc1ccc(-n2c(SCC(=O)N3Cc4ccccc4CC3C(=O)O)nnc2-c2ccncc2)cc1` (stereo not drawn) belongs -6.38%; to `CC(c1ccon1)N(C)Cc1c(C(=O)N(C)Cc2ccccc2)nc2ccccn12` (stereo not drawn), 11.8%; to `Cc1cc(C(=O)CSc2cccc[n+]2[O-])c(C)n1-c1ccc(Br)cc1`, 1.39%.
Regarding `CCN1c2ccccc2-c2nc3ccccc3n2C1c1cccnc1` (stereo not drawn), the inhibition is -45%.
For `O=C(COC(=O)CCC(=O)c1ccc(Cl)cc1)NC1CC1`, the inhibition is 10.9%.
`O=C(c1ccccc1Cl)N1CCn2c1nc1ccccc12`: the inhibition was 24.5%.
Consider `CCOCCCn1c(SCC(=O)Nc2cc(C(C)(C)C)nn2-c2ccccc2)nc2ccccc2c1=O`, for which the inhibition is -8.18%.
Regarding `O=C1/C(=C/c2ccc([N+](=O)[O-])cc2)C=C(c2ccccc2)N1c1ccccc1`, the inhibition is 1.75%.
For `O=C(O)c1cccc(N2C(=O)/C(=C/c3ccc([N+](=O)[O-])cc3)C=C2c2ccccc2)c1`, the inhibition was 31.6%.
To `CCOC(=O)CC(=O)CSc1nc(C)cc(C)c1C#N` belongs -4.47%.
Consider `COc1cc(NC(=O)c2cccc(C)c2)c(OC)cc1NC(=O)CN1CCOCC1`, for which the inhibition was 14.9%.
Regarding `O=C(O)COc1ccccc1/C=C1\SC(=S)N(c2cccnc2)C1=O`, the inhibition is 10.2%.
With `O=C(O)COc1ccccc1/C=C1\SC(=Nc2ccc(F)cc2)N(c2ccc(F)cc2)C1=O`, the inhibition was 2.19%.
The same measure for `CN1C(=O)S/C(=C\c2ccccc2OCc2ccc(C(=O)O)cc2)C1=O`: 5.62%; for `Cc1ccccc1/C=C1\SC(=S)N(/N=C/c2cc([N+](=O)[O-])ccc2O)C1=O`: 15.5%.
With `Cc1cccc(C2c3[nH]c4ccccc4c3CCN2C(=O)c2cn(C)c3ccccc3c2=O)n1` (stereo not drawn), the inhibition was 8.5%.
Turning to `COCCCNC(=S)N/N=C/c1ccccc1O`, the inhibition is 19.4%.
For `O=C(O)CCCC(=O)Nc1cccc(C(F)(F)F)c1`, the inhibition is 24.8%.
For the compound `CNCC(=O)Nc1ccc(Cl)c(C(F)(F)F)c1`, the inhibition was -1.94%.
For `CCc1nnc(SCC(=O)Nc2ccccc2)nc1CC`, the inhibition is 21.8%.
For `CCc1ccc(NC(=O)CSc2nnc(CC)c(CC)n2)cc1`, the inhibition was 29.2%.
On to `Cc1cc(C)nc(SCc2nnc(SCC(=O)Nc3ccc(Cl)c(C(F)(F)F)c3)o2)n1`, for which the inhibition was 10.2%.
As to `O=C(CSC1=NCCN1)Nc1cccc(C(F)(F)F)c1`, the inhibition was -6.47%.
For `Cc1cc(C)nc(/N=C(\NC(=O)C(C)(C)C)Nc2ccc(F)cc2)n1`, the inhibition was 12.7%.
Regarding `CN(C)CCNC(=S)Nc1ccc(-c2nc3ccccc3[nH]2)cc1`, the inhibition was 18.8%.
In the case of `COc1ccc(-c2csc3nc(C)nc(N4CCN(c5ccc(C(C)=O)cc5)CC4)c23)cc1OC`, the inhibition is -3.5%.
For the compound `COCCSc1ccccc1C(=O)N1CCCC(C)C1` (stereo not drawn), the inhibition is -3.2%.
With `CC(C)(C)C(=O)Nc1cccc(-c2ncon2)c1`, the inhibition is 1.81%.
With `NS(=O)(=O)c1ccc(NC(=O)Cn2ncc3c2-c2ccccc2OC3)cc1`, the inhibition was -1.22%.
With `COc1ccc(OC)c(CNC(=O)Cc2c(C(=O)O)[nH]c3ccccc23)c1`, the inhibition was 28.4%.
To `COc1cccc(CNC(=O)Cc2c(C(=O)O)[nH]c3ccccc23)c1` belongs 8.02%.
`Cc1ccc(NC(=O)C(=O)NCC2CCCO2)cc1C` (stereo not drawn): the inhibition is -1.64%.
`COCc1nnc(NS(=O)(=O)c2ccc(C)cc2)s1`: the inhibition is 4.91%.
The same measure for `COc1ccc(S(=O)(=O)Nc2nncs2)cc1`: 54.3%; for `Cc1cc(C)c(C#N)c(SCC(=O)Nc2ccc3c(c2)OCO3)n1`: 2.63%.
`Cc1nc(SCC(=O)Nc2ccc(F)cc2)c(C#N)c(C)c1CC(=O)c1ccc(Br)cc1`: the inhibition is -7.6%.
Take `Cc1cc(C)c(C#N)c(SCC(=O)Nc2ccccc2C(N)=O)n1`: the inhibition is -14.1%.
To `COc1ccc(-c2cc(C(F)(F)F)c(C#N)c(SCC(=O)Nc3ccccc3C#N)n2)cc1` belongs -5.46%.
Regarding `Cc1cc(C)c(C#N)c(SCC(=O)Nc2ccccc2C)n1`, the inhibition is -11.6%.
Consider `COCc1cc(C)nc(SCC(=O)Nc2ccccc2C)c1C#N`, for which the inhibition is -1.72%.
To `Cc1ccccc1NC(=O)CSc1nc(N)c(C#N)cc1C#N` belongs -1.94%.
In the case of `Cc1ccc(C)c(NC(=O)CSc2nc(C)cc(C)c2C#N)c1`, the inhibition is 11.2%.
On to `O=C(NCCc1c[nH]c2ccccc12)/C(=C/c1cccnc1)NC(=O)c1cccs1`, for which the inhibition was 7.81%.
`Cc1ccc(NC(=O)CCCN2C(=S)NC(C)(C)CC2C)cc1` (stereo not drawn): the inhibition was 4.19%.
Turning to `CCCN(c1nc(C)cc(OC)n1)S(=O)(=O)c1ccccc1`, the inhibition is -8.31%.
As to `Cc1cc(-c2[nH]nc3c2C(c2ccc(Cl)cc2)C(C#N)=C(N)O3)c(C)s1` (stereo not drawn), the inhibition was 23.3%.
With `N#CC1=C(N)Oc2n[nH]c(-c3ccncc3)c2C1c1ccsc1` (stereo not drawn), the inhibition was 27.9%.
Take `CCOc1ccc(-c2[nH]nc3c2C(c2cccnc2)C(C#N)=C(N)O3)cc1` (stereo not drawn): the inhibition is 24.6%.
Regarding `COc1ccc(-c2[nH]nc3c2C(c2ccsc2)C(C#N)=C(N)O3)cc1` (stereo not drawn), the inhibition was 72.1%.
`Cc1cc(-c2[nH]nc3c2C(c2ccsc2)C(C#N)=C(N)O3)c(C)s1` (stereo not drawn): the inhibition was 45.6%.
On to `N#CC1=C(N)Oc2n[nH]c(-c3cccs3)c2C1c1cccnc1` (stereo not drawn), for which the inhibition is 24.1%.
For `Cc1cc(NS(=O)(=O)c2ccc(NC(=O)c3ccc(Br)o3)cc2)nc(C)n1`, the inhibition is 4.58%.
As to `N/C(=N\OC(=O)CCC1CCCC1)c1ccccn1`, the inhibition was 7.09%.
For the compound `CCOn1c(-n2nc(C)cc2C)nc2ccccc2c1=O`, the inhibition is -1.28%.
For the compound `Cc1ccc(-c2noc(CCC(=O)NCC3CCN(Cc4cccc(C)c4)CC3)n2)cc1`, the inhibition was -0.25%.
Consider `COc1cc(/C=C2/NC(=O)N(Cc3ccccc3F)C2=O)ccc1Oc1ccc([N+](=O)[O-])cn1`, for which the inhibition is -10.8%.
In the case of `COc1cccc(CN2CCN(C3CCN(c4ccccc4F)CC3)CC2CCO)c1` (stereo not drawn), the inhibition was 3.43%.
With `CCOc1ccc(NC(=O)COc2ccccc2)c([N+](=O)[O-])c1`, the inhibition was 4.93%.
Consider `CCOc1ccc(OCC(=O)Nc2ccc(OC)cc2[N+](=O)[O-])cc1`, for which the inhibition is -4.57%.
`COc1ccc(NC(=O)CSc2ccccn2)c([N+](=O)[O-])c1`: the inhibition was 4.06%.
Regarding `COc1ccc(NC(=O)CSc2ccccc2)c([N+](=O)[O-])c1`, the inhibition is 13%.
In the case of `COc1ccc(NC(=O)CSc2nncn2C)c([N+](=O)[O-])c1`, the inhibition is 41.3%.
To `CCOc1ccc(NC(=O)Cc2cccc3ccccc23)c([N+](=O)[O-])c1` belongs 33.7%; to `CCCc1cc(=O)oc2cc(OCC(=O)Nc3cc(C)on3)ccc12`, -41.2%.
As for `CCNS(=O)(=O)c1ccc2c(c1)n(C)c(=O)n2C`, the inhibition was 6.77%.
For the compound `[O-]/C(=C(\C(=S)Nc1ccccc1F)[n+]1ccccc1)c1ccc(-c2ccccc2)cc1`, the inhibition is -0.96%.
Regarding `CCc1ccc(N(C(=O)c2snc(C(N)=O)c2N)C(C(=O)NCC2CCCO2)c2cccs2)cc1` (stereo not drawn), the inhibition is -0.4%.
